Measurements taken from PubChem BioAssay AID1159580 (chemical genetic matrix, 2015).
Several values for one entry are separate records, joined by “and”; a condition that tells them apart may be missing. Equal values may be shown once. Hit rate of the full screen: of about 5,500 compounds, about 2,000 (36%) were called active. Inconclusive results (about 18%) are left out. No stated cut-off is given here; in the data, active means normalized growth mostly below about 0.91 (no sharp cut-off); inconclusive means no clear call, values can overlap the other calls; inactive means mostly above about 0.92. The list shows a part of the results.

Experiment: chemical genetic growth profiling, strain panel (AID 1159580);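 further: tested at 20 µM; growth read once vehicle control cultures reached saturation at 30 °C; 1 = growth at the plate median or of vehicle wells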
Conditions: S. cerevisiae deletion strains, growth OD

Measured: normalized growth

CC(C)=CCCC1(C)C=Cc2c(O)c3c(c(CC=C(C)C)c2O1)OC12C(=CCCC1C(C)(C)O[C@@]2(C/C=C(\C)C(=O)O)C(=O)O)C3=O (some centres not stated)
active: locus YAL026C, strain drs2, stronger effect = lower value 0.813 | locus YAL030W, strain snc1, stronger effect = lower value 0.915 | locus YBL061C, strain skt5, stronger effect = lower value 0.918 | locus YBR009C, strain hhf1, stronger effect = lower value 0.86 | locus YBR023C, strain chs3, stronger effect = lower value 0.844 | locus YBR229C, strain ROT2, stronger effect = lower value 0.903 | locus YBR231C, strain swc5, stronger effect = lower value 0.861 | locus YCL011C, strain gbp2, stronger effect = lower value 0.887 | locus YCL029C, strain bik1, stronger effect = lower value 0.907 | locus YDL035C, strain GPR1, stronger effect = lower value 0.782 | locus YDL074C, strain BRE1, stronger effect = lower value 0.685 | locus YDL101C, strain DUN1, stronger effect = lower value 0.834 | locus YDL192W, strain arf1, stronger effect = lower value 0.766 | locus YDR101C, strain arx1, stronger effect = lower value 0.869 | locus YDR137W, strain rgp1, stronger effect = lower value 0.498 | locus YDR159W, strain sac3, stronger effect = lower value 0.694 | locus YDR162C, strain NBP2, stronger effect = lower value 0.377 | locus YDR297W, strain sur2, stronger effect = lower value 0.861 | locus YDR318W, strain mcm21, stronger effect = lower value 0.81 | locus YDR335W, strain msn5, stronger effect = lower value 0.881 | locus YDR388W, stronger effect = lower value 0.884 | locus YDR392W, strain spt3, stronger effect = lower value 0.283 | locus YDR502C, strain sam2, stronger effect = lower value 0.864 | locus YEL003W, strain gim4, stronger effect = lower value 0.907 | locus YEL061C, strain CIN8, stronger effect = lower value 0.89 | locus YER015W, strain faa2, stronger effect = lower value 0.84 | locus YER111C, strain swi4, stronger effect = lower value 0.91 | locus YER155C, strain BEM2 (second series), stronger effect = lower value 0.546 | locus YER155C, strain BEM2, stronger effect = lower value 0.879 | locus YER167W, strain BCK2, stronger effect = lower value 0.807 | locus YGL086W, strain mad1, stronger effect = lower value 0.851 | locus YGL173C, strain kem1, stronger effect = lower value 0.701 | locus YGL248W, strain PDE1, stronger effect = lower value 0.792 | locus YGL253W, strain hxk2, stronger effect = lower value 0.85 | locus YGR078C, strain PAC10, stronger effect = lower value 0.753 | locus YGR135W, strain pre9, stronger effect = lower value 0.863 | locus YHR027C, strain rpn1, stronger effect = lower value 0.814 | locus YHR129C, strain ARP1, stronger effect = lower value 0.808 | locus YHR142W, strain chs7, stronger effect = lower value 0.702 | locus YIL066C, strain RNR3, stronger effect = lower value 0.804 | locus YJL095W, strain BCK1 (second series), stronger effect = lower value 0.609 | locus YJL164C, strain tpk1, stronger effect = lower value 0.86 | locus YJL166W, strain qcr8, stronger effect = lower value 0.851 | locus YJL187C, strain SWE1 (second series), stronger effect = lower value 0.789 | locus YJR043C, strain POL32, stronger effect = lower value 0.822 | locus YKL160W, strain elf1, stronger effect = lower value 0.896 | locus YKR001C, strain vps1, stronger effect = lower value 0.739 | locus YLR027C, strain aat2, stronger effect = lower value 0.911 | locus YLR039C, strain RIC1, stronger effect = lower value 0.366 | locus YLR058C, strain SHM2, stronger effect = lower value 0.803 | locus YLR221C, strain rsa3, stronger effect = lower value 0.823 | locus YLR262C, strain YPT6 (second series), stronger effect = lower value 0.402 | locus YLR268W, strain sec22, stronger effect = lower value 0.772 | locus YLR320W, strain mms22, stronger effect = lower value 0.646 | locus YLR330W, strain CHS5, stronger effect = lower value 0.845 | locus YLR342W, strain FKS1 (second series), stronger effect = lower value 0.77 | locus YLR342W, strain FKS1, stronger effect = lower value 0.818 | locus YLR371W, strain rom2, stronger effect = lower value 0.738 | locus YLR418C, strain cdc73, stronger effect = lower value 0.509 | locus YML016C, strain PPZ1, stronger effect = lower value 0.907 | locus YML032C, strain rad52, stronger effect = lower value 0.828 | locus YMR058W, strain fet3, stronger effect = lower value 0.258 | locus YMR125W, strain sto1, stronger effect = lower value 0.848 | locus YMR205C, strain PFK2, stronger effect = lower value 0.812 | locus YMR223W, strain ubp8, stronger effect = lower value 0.825 | locus YMR231W, strain pep5, stronger effect = lower value 0.762 | locus YMR307W, strain GAS1, stronger effect = lower value 0.317 | locus YNL071W, strain lat1, stronger effect = lower value 0.463 | locus YNL128W, strain TEP1, stronger effect = lower value 0.797 | locus YNL153C, strain GIM3, stronger effect = lower value 0.847 | locus YNL209W, strain ssb2, stronger effect = lower value 0.783 | locus YNL233W, strain BNI4, stronger effect = lower value 0.823 | locus YNL307C, strain MCK1, stronger effect = lower value 0.437 | locus YNL322C, strain KRE1, stronger effect = lower value 0.923 | locus YNR052C, strain pop2, stronger effect = lower value 0.846 | locus YOL147C, strain pex11, stronger effect = lower value 0.867 | locus YOR061W, strain CKA2, stronger effect = lower value 0.831 | locus YOR069W, strain VPS5, stronger effect = lower value 0.847 | locus YOR106W, strain vam3, stronger effect = lower value 0.697 | locus YOR144C, strain elg1, stronger effect = lower value 0.888 | locus YOR184W, strain ser1, stronger effect = lower value 0.632 | locus YOR270C, strain vph1, stronger effect = lower value 0.517 | locus YPL051W, strain arl3, stronger effect = lower value 0.664 | locus YPL055C, strain LGE1, stronger effect = lower value 0.734 | locus YPR163C, strain tif3, stronger effect = lower value 0.524 | strain wtn01, stronger effect = lower value 0.817
0.263 (active) and 0.923 (inactive): locus YJL095W, strain BCK1, stronger effect = lower value
inactive: locus YAL021C, strain ccr4, stronger effect = lower value 0.996 | locus YBR021W, strain FUR4, stronger effect = lower value 1.03 | locus YBR171W, strain sec66, stronger effect = lower value 1 | locus YBR279W, strain paf1, stronger effect = lower value 0.933 | locus YCL016C, strain dcc1, stronger effect = lower value 0.92 | locus YCL069W, strain vba3, stronger effect = lower value 0.941 | locus YCR088W, strain abp1, stronger effect = lower value 0.988 | locus YDL005C, strain med2, stronger effect = lower value 1.03 | locus YDL040C, strain nat1, stronger effect = lower value 0.999 | locus YDL185W, strain tfp1, stronger effect = lower value 0.964 | locus YDR001C, strain nth1, stronger effect = lower value 0.999 | locus YDR069C, strain doa4, stronger effect = lower value 0.923 | locus YDR195W, strain ref2 1.12 | locus YDR334W, strain swr1, stronger effect = lower value 0.991 | locus YEL037C, strain rad23, stronger effect = lower value 0.987 | locus YEL061C, strain CIN8 (second series), stronger effect = lower value 0.963 | locus YER016W, strain bim1, stronger effect = lower value 0.957 | locus YER110C, stronger effect = lower value 0.953 | locus YFR010W, strain ubp6, stronger effect = lower value 0.919 | locus YGL078C, strain dbp3, stronger effect = lower value 0.998 | locus YGL167C, strain pmr1, stronger effect = lower value 0.996 | locus YGL227W, strain vid30, stronger effect = lower value 1.04 | locus YGL240W, strain doc1, stronger effect = lower value 0.989 | locus YGR252W, strain gcn5, stronger effect = lower value 0.902 | locus YHR013C, strain ard1, stronger effect = lower value 0.96 | locus YHR079C, strain IRE1 (second series), stronger effect = lower value 0.979 | locus YHR079C, strain IRE1, stronger effect = lower value 0.94 | locus YHR094C, strain hxt1, stronger effect = lower value 0.973 | locus YHR200W, strain rpn10, stronger effect = lower value 0.952 | locus YIL073C, strain SPO22, stronger effect = lower value 0.873 | locus YIL125W, strain kgd1, stronger effect = lower value 0.961 | locus YIR030C, strain dcg1, stronger effect = lower value 0.942 | locus YJL092W, strain hpr5, stronger effect = lower value 0.949 | locus YJL115W, strain asf1, stronger effect = lower value 1.04 | locus YJL129C, strain trk1, stronger effect = lower value 0.973 | locus YJL134W, strain LCB3, stronger effect = lower value 0.929 | locus YJL154C, strain vps35, stronger effect = lower value 1.01 | locus YJL168C, strain set2, stronger effect = lower value 0.971 | locus YJR066W, strain TOR1, stronger effect = lower value 0.909 | locus YKL009W, strain mrt4, stronger effect = lower value 1.11 | locus YKL068W, stronger effect = lower value 0.981 | locus YKL085W, strain MDH1 (second series), stronger effect = lower value 0.968 | locus YKL085W, strain MDH1, stronger effect = lower value 0.968 | locus YKR026C, strain gcn3, stronger effect = lower value 1 | locus YKR091W, strain srl3, stronger effect = lower value 0.998 | locus YLL001W, strain dnm1, stronger effect = lower value 0.932 | locus YLL026W, stronger effect = lower value 0.985 | locus YLL041C, strain sdh2, stronger effect = lower value 0.992 | locus YLR102C, strain apc9, stronger effect = lower value 0.988 | locus YLR113W, strain HOG1, stronger effect = lower value 0.882 | locus YLR258W, strain gsy2, stronger effect = lower value 0.924 | locus YLR357W, strain rsc2, stronger effect = lower value 1.01 | locus YLR370C, strain arc18, stronger effect = lower value 0.988 | locus YLR384C, strain iki3, stronger effect = lower value 1.02 | locus YML120C, strain ndi1, stronger effect = lower value 0.964 | locus YML124C, strain tub3, stronger effect = lower value 0.948 | locus YMR078C, strain ctf18, stronger effect = lower value 0.973 | locus YMR129W, stronger effect = lower value 0.935 | locus YMR263W, strain SAP30, stronger effect = lower value 0.936 | locus YNL067W, strain RPL9B, stronger effect = lower value 0.917 | locus YNL183C, strain NPR1, stronger effect = lower value 0.895 | locus YNL248C, strain rpa49, stronger effect = lower value 0.935 | locus YNL250W, strain rad50, stronger effect = lower value 0.956 | locus YNL271C, strain bni1, stronger effect = lower value 0.947 | locus YNL298W, strain CLA4, stronger effect = lower value 0.963 | locus YNL322C, strain KRE1 (second series), stronger effect = lower value 1.04 | locus YNR049C, strain mso1, stronger effect = lower value 0.986 | locus YOL012C, strain htz1 0.267 | locus YOR001W, strain rrp6, stronger effect = lower value 0.901 | locus YOR070C, strain gyp1, stronger effect = lower value 0.931 | locus YOR080W, strain dia2, stronger effect = lower value 1.03 | locus YOR083W, strain WHI5, stronger effect = lower value 0.909 | locus YOR136W, strain idh2, stronger effect = lower value 0.94 | locus YOR231W, strain MKK1, stronger effect = lower value 0.942 | locus YOR265W, strain rbl2, stronger effect = lower value 0.945 | locus YOR290C, strain snf2, stronger effect = lower value 0.944 | locus YOR316C, strain cot1, stronger effect = lower value 0.979 | locus YPL078C, strain atp4, stronger effect = lower value 0.897 | locus YPL106C, strain sse1, stronger effect = lower value 0.993 | locus YPL240C, strain hsp82, stronger effect = lower value 0.955 | locus YPL256C, strain CLN2, stronger effect = lower value 0.893 | locus YPR119W, strain clb2, stronger effect = lower value 0.956 | locus YPR141C, strain kar3, stronger effect = lower value 0.962 | locus YPR167C, strain met16, stronger effect = lower value 0.939
0.501 (active) and 0.921 (inactive): locus YHR030C, strain SLT2, stronger effect = lower value
